Hsp70 activator = switches on Hsp70 transcription | HeLa Hsp70 promoter luciferase reporter, luminescence; scaled: vehicle 0, proteasome-inhibitor control 100% | activation, % at 10 µM | hit rate 0.04% among 200,000 | AID 1203;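 active = activation above the mean across all tested compounds plus 3 SD, cutoff set per campaign, cut at about 5.5% in these data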
APP 5UTR inh = APP translation inhibition; SH-SY5Y APP 5'UTR-luciferase reporter, luminescence; inhibition, % at 2 µM; hit rate 0.82% among 190,000;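 active = inhibition above a set limit, derived from the sample mean plus 3 SD, cut at about 45% in these data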
Wee1 degr inh = human Wee1 degradation inhibition, primary screen; P30291; hit rate 1.2% among 220,000; AID 1321; HeLa Luc-Wee1K328M stability, luciferase luminescence; 100% = proteasome inhibitor MG132 effect; reporter increase, % at 5 µM;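 active = activation above the mean of all tested compounds plus 3 SD, set per screening run, cut at about 8.8% in these data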;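 also: cells exposed to compound for 20 h before luminescence read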
Target sequence (P30291 whole entry K328M): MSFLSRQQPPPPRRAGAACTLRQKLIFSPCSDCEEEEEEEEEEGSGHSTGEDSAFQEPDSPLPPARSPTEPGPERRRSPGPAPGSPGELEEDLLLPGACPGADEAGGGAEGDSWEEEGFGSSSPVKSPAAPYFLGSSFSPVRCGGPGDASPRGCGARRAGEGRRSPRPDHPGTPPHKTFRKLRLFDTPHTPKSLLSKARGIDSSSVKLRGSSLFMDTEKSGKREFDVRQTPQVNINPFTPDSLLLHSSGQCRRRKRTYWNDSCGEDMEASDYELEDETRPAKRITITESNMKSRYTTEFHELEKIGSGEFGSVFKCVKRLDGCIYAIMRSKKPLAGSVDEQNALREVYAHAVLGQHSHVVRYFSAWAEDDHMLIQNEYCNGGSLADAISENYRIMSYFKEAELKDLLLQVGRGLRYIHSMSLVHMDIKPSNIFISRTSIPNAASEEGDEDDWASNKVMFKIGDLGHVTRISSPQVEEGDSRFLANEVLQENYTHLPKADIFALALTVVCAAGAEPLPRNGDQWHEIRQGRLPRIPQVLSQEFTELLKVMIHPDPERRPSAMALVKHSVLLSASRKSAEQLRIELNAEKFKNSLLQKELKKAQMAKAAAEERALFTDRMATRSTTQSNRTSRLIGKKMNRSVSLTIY
NF-kB neuron act = compounds increasing NF-kB expression in human neuronal cells. NF-kB reporter expression; hits give high values. fold change at 12.5 µM. hit rate 1.6% among 190,000. AID 1239; in the data active = fold change above about 3.3
STAT1 act = activators of IFN-gamma induced STAT1 signaling; activation (% of control), % at 5.5 µM; AID 932; NIH 3T3 STAT1-luciferase reporter, luminescence; 100% = IFN-gamma alone, no compound; hit rate 2.6% among 200,000;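 active = activation above the screen-wide mean activation plus 3 SD, cut at about 130% in these data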
APP 5'UTR act = activates APP 5'UTR luciferase reporter | SH-SY5Y APP 5'UTR luciferase reporter, luminescence; zero percent = DMSO vehicle wells | activation, % at 2 µM | hit rate 1% among 190,000;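 active = activation above a set limit, based on mean plus 3 SD of controls, cut at about 140% in these data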
Each line names hits and unclear results; the compound was inactive in the other large screens. Most compounds without a hit are left out; they make up all but 4.8% or so of the library.

CCN(CC)c1ccc(/C=N/NC(=O)c2cccc(S(=O)(=O)N3CCOCC3)c2)c(O)c1	APP 5UTR inh 60
Cc1ccc(-c2nnc(-c3ccccc3)o2)cc1Br	none (no result: NF-kB neuron act)
COc1ccccc1N(CC(=O)Nc1ccccc1C(=O)NCC(C)C)S(C)(=O)=O	none
O=C(CN1CCC(n2nnc3cc(C(F)(F)F)ccc32)CC1)Nc1ccc2c(c1)CCC2	none
O=C(Cc1cccs1)Nc1nc2ccccc2s1	NF-kB neuron act 4.2
COc1ccc(-c2nc(CC(=O)O)cs2)cc1OC	Wee1 degr inh 22.7
Clc1ccc2nc(N3CCN(c4ccccc4)CC3)sc2c1	NF-kB neuron act 3.5, STAT1 act 137.0
COc1ccc(NC(=O)Cn2nnc(-c3ccccc3NS(=O)(=O)c3ccc(OC)cc3)n2)cc1	APP 5UTR inh 89
O=C(NCc1ccc2c(c1)OCO2)Nc1ccc2ccccc2c1	none (no result: Hsp70 activator, APP 5UTR inh, NF-kB neuron act, STAT1 act, APP 5'UTR act)
O=C(Nc1ccccc1N1CCN(C(=O)c2ccc(Cl)cc2)CC1)c1ccc2c(c1)OCO2	none
CN(C)C(=S)Nc1cccc(F)c1	none (no result: Hsp70 activator, APP 5UTR inh, NF-kB neuron act, STAT1 act, APP 5'UTR act)
O=C(c1ccco1)N(Cc1cc2ccccc2[nH]c1=O)C1CCCCC1	none
CCOC(=O)CNC(=O)c1sc(NC(=O)c2ccccc2F)nc1C	STAT1 act 129
O=C(/C=C/c1ccccc1)c1ccc2c(c1)OCO2	none (no result: Hsp70 activator, APP 5UTR inh, NF-kB neuron act, STAT1 act, APP 5'UTR act)
N/C(=N\OC(=O)/C=C/c1ccccc1Cl)c1cccnc1	none (no result: Hsp70 activator, APP 5UTR inh, NF-kB neuron act, STAT1 act, APP 5'UTR act)
COc1ccc(CCNc2nc(-c3sc(C)nc3C)cs2)cc1OC	APP 5UTR inh 55.2
Cc1ccc(SCC(=O)c2c(C)nc3cc(C)ccn23)cc1	NF-kB neuron act 3.5
C/C=C/C(=O)N1c2ccccc2C(C)=CC1(C)C	none
Cn1c(SCc2nc3ccccc3s2)nnc1-c1cccs1	none
Nc1ccccc1N=Cc1ccc(-c2cccc(Cl)c2)o1	STAT1 act 140
O=C(Cc1cccs1)NCc1cccs1	none
C(=N\Nc1ccccn1)/c1ccc(N2CCOCC2)cc1	NF-kB neuron act 4.5
CNc1ccccc(-c2ccc3ccccc3n2)c1=O	STAT1 act 147
CNC(=S)Nc1cccc(C(C)=O)c1	none
O=C(N/N=C/c1ccccc1)c1ccc(CN2C(=O)c3cccc4cccc2c34)cc1	none
C/C(=N\Nc1cccc2cccnc12)c1ccc[nH]1	APP 5'UTR act 206
COC(c1ccccc1)c1nnc(CCC(=O)NC2C3CC4CC(C3)CC2C4)o1 (configuration not stated)	none
CC(C)c1ccc(/C=C/C(=O)N2CCCCCC2)cc1	none
CCN(CC)S(=O)(=O)c1ccc(Cl)c(NC(=O)COC(=O)c2cc(-c3ccccc3Cl)nc3ccccc23)c1	none
Cc1ccccc1-n1c(C)nnc1SCc1nc2ccccc2s1	STAT1 act 132.3, APP 5'UTR act 141.3
COc1cccc(-c2csc(/C(C#N)=C/Nc3cc4oc5ccccc5c4cc3OC)n2)c1	none
Cc1cc(SCC#N)nc2ccccc12	none
O=Cc1ccc(-c2nc3ccccc3s2)o1	STAT1 act 130, APP 5'UTR act 143
CCCc1nc2oc3ccccc3c(=O)c2c(=O)n1-c1ccc(C)cc1	Wee1 degr inh 10.0 (no result: Hsp70 activator, APP 5UTR inh, NF-kB neuron act, STAT1 act, APP 5'UTR act)
COc1cccc(C(c2sc3ncnn3c2O)N2CCc3ccccc3C2)c1 (configuration not stated)	none
CC1CCc2c(C(=O)Nc3nccs3)csc2C1 (configuration not stated)	NF-kB neuron act 4.12
O=C(COc1ccccc1[N+](=O)[O-])Nc1ccccc1N1CCCC1	none
C(=C\c1nc(-c2cccnc2)no1)/c1ccccc1	STAT1 act 144.8
COc1ccc(-c2cc(C(=O)NN)[nH]n2)cc1OC	APP 5UTR inh 72.7
CCOC(=O)c1c(CN2CCCCC2)oc2ccc(O)cc12	none
O=C(Nc1ccc2c(c1)OCCO2)c1cncc(Br)c1	NF-kB neuron act 4.88, APP 5'UTR act 157.3
CCOC(=O)/C(C#N)=C/c1cc(C)n(-c2ccc(C)cc2)c1C	STAT1 act 148
O=C(Nc1ccc(Cl)cc1)c1ccc(Br)cc1F	NF-kB neuron act 7.76, STAT1 act 140.0, APP 5'UTR act 150.2
c1ccc(Oc2nc(-c3ccccn3)nc3ccccc23)cc1	none (no result: Hsp70 activator, APP 5UTR inh, NF-kB neuron act, STAT1 act, APP 5'UTR act)
CCc1ccc(/C=N/NC(=O)c2cc(C3CC3)nc3ccccc23)s1	Wee1 degr inh 10.5
COc1ccc(-c2c(C)nn3c(N)c(C#N)cnc23)cc1OC	STAT1 act 137
COc1ccc(NS(=O)(=O)c2cc(NC(=O)c3cccs3)ccc2N2CCCC2)cc1	none
CSCCNC(=O)c1ccc(C(C)(C)C)cc1	NF-kB neuron act 5.4
CCOC(=O)C1CCCN(c2cc(NCCCO)c([N+](=O)[O-])c3nonc23)C1 (configuration not stated)	none
COc1ccc(-c2nc(CC(=O)O)cs2)cc1	none
CN(Cc1ccccc1)c1nc(-c2cccc([N+](=O)[O-])c2)nc2ccccc12	Wee1 degr inh 11
CC(C)C(=O)NNc1nc2ccccc2s1	STAT1 act 132
O=C(COC(=O)Cn1cnc2ccccc21)Nc1cc2c(cc1Cl)C(=O)c1ccccc1C2=O	Wee1 degr inh 10.7, STAT1 act 135.6
O=C(/C=C/c1ccccc1)Nc1cccc(C(=O)O)c1	APP 5UTR inh 64, NF-kB neuron act 5.1
NC(=O)[C@@H]1CCCCNc2c(F)cc([N+](=O)[O-])cc2C(=O)N[C@@H](CC(=O)O)C(=O)NCC(=O)N1	Wee1 degr inh 17
CN1C(=O)C(c2nnc(Nc3cccc4ccccc34)s2)C2CC1(C)Oc1ccccc12 (configuration not stated)	none
CCCCN1C(C)=CC(=C2C(=O)c3ccccc3C2=O)C=C1C	APP 5'UTR act 180.5
Cc1ccc(Cc2nc(-c3ccncc3)no2)cc1	Wee1 degr inh 9.7
COc1ccc(OC)c(-n2c(N)c(C(=O)NCC3CCCO3)c3nc4ccccc4nc32)c1 (configuration not stated)	none
CCOC(=O)CSc1nc(N)c(C#N)cc1C#N	none
CCN(CC)S(=O)(=O)c1cccc(C(=O)N/N=C2\CCCC(=O)C2)c1	none (no result: Hsp70 activator, APP 5UTR inh, NF-kB neuron act, STAT1 act, APP 5'UTR act)
CC(C)(C)c1ccc(CNc2cc(N3CCOCC3)ccc2[N+](=O)[O-])cc1	none
N/C(=N\OC(=O)C(c1ccccc1)c1ccccc1)c1ccccn1	none
CC1CC(C)(C)Nc2ccc(OC(=O)c3ccco3)cc21 (configuration not stated)	none
Cc1ccnc(NC(=O)c2ccccc2[N+](=O)[O-])c1	none
CN1C=CC(=C2C(=O)c3ccccc3C2=O)C=C1	NF-kB neuron act 3.59
CCN(CC)CC#CC(O)(c1ccccc1)c1ccccc1	APP 5UTR inh 49.4
O=C(CSc1cccc[n+]1[O-])c1ccccc1Br	none
COCC(=O)Nc1nc2ccccc2s1	none
Cc1cccc(SCc2noc(C(=O)NCC3CCCO3)c2C(=O)O)c1 (configuration not stated)	none
